Laboratory results published in PubChem BioAssay (NCATS).
Results filed as inconclusive are left out. The source made the active and inactive calls. Calls follow the shape of the dose curve; as a rule, active = well fitted cell-killing curve with a large enough effect; inconclusive = small, poorly fitted or top-dose-only effect, or effect the other way; inactive = flat fitted curve, though single readings scatter. Where a SMILES comes first, the peptide text is derived from it.

Experiments:
Assay in all cases: Primary qHTS to identify gynecologic anti-cancer compounds using libraries of approved drugs and bioactive compounds (AID 1345084); also: nearly all actives have a fitted effect of over 55% in size
Conditions in all cases: Gynecologic cancer cell panel viability, ATPlite luminescence, 48 h; series mostly up to 57.5 µM
OV90 = system: OV90
How it was run: (§1)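 Five-concentration response, 48 h; readout is ATP-driven luciferase luminescence.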

PA-1 = system: PA-1
How it was run: as §1

SKOV3 = system: SKOV3
How it was run: as §1

Tov-21-G = system: Tov-21-G
How it was run: as §1

Tov112D = system: Tov112D
How it was run: as §1
% is scaled to controls: 0 for no effect and ±100 for the full control effect.

CC1=C(CCC(C)O[C@@H]2O[C@H](CO)[C@@H](O)[C@H](O)[C@H]2O)C(C)(C)CC(O)C1 (stereo not given in full)
inactive: Potency (OV90) | Potency (PA-1) | Potency (SKOV3) | Potency (Tov-21-G) | Potency (Tov112D)

CC1(C)CCC[C@]2(C)C1CC=C(CO)[C@H]2CC/C(=C/CO)CO (stereo not given in full)
inactive: Potency (OV90) | Potency (PA-1) | Potency (SKOV3) | Potency (Tov-21-G) | Potency (Tov112D)

COc1cc(O)c(C(=O)O)c(CCc2ccccc2)c1
inactive: Potency (OV90) | Potency (PA-1) | Potency (SKOV3) | Potency (Tov-21-G) | Potency (Tov112D)

CC1(C)CCC2(C(=O)O)CCC3(C)C(=CCC4C5(C)CCC(O)C(C)(CO)C5C(O)CC43C)C2C1 (stereo not given)
inactive: Potency (OV90) | Potency (PA-1) | Potency (SKOV3) | Potency (Tov-21-G) | Potency (Tov112D)

COc1ccc(Oc2c(Cl)cnn(C3c4ccccc4-c4ccccc43)c2=O)cc1
inactive: Potency (OV90) | Potency (PA-1) | Potency (SKOV3) | Potency (Tov-21-G) | Potency (Tov112D)

C=C1C[C@H](O)[C@@H](O)[C@@]2(C)C1[C@@H](O)[C@H]1OC(=O)C3[C@@H](C)[C@@H](O)[C@H](O)C2[C@]31C (stereo not given in full)
inactive: Potency (OV90) | Potency (PA-1) | Potency (SKOV3) | Potency (Tov-21-G) | Potency (Tov112D)

O=C(c1c2ccccc2cc2ccccc12)N1CCC(N2CCC[C@@H](C(=O)N3CCOCC3)C2)CC1
inactive: Potency (OV90) | Potency (PA-1) | Potency (SKOV3) | Potency (Tov-21-G) | Potency (Tov112D)

C=C(CC/C=C(\C)C(=O)O)C1(O)CC=C(C)CC1 (stereo not given)
inactive: Potency (OV90) | Potency (PA-1) | Potency (SKOV3) | Potency (Tov-21-G) | Potency (Tov112D)

COC(=O)C(CC1CCCC1)c1ccc(S(C)(=O)=O)cc1 (stereo not given)
inactive: Potency (OV90) | Potency (PA-1) | Potency (SKOV3) | Potency (Tov-21-G) | Potency (Tov112D)

C=C1CCC2C(C)(C)CC(=O)CC2(C)C1CCC(C)CCO (stereo not given)
inactive: Potency (OV90) | Potency (PA-1) | Potency (SKOV3) | Potency (Tov-21-G) | Potency (Tov112D)

C[C@H]1CC[C@H]2[C@@H](C=C[C@@](C)(O)[C@]2(C)C(=O)CCO)C1
inactive: Potency (OV90) | Potency (PA-1) | Potency (SKOV3) | Potency (Tov-21-G) | Potency (Tov112D)

Cc1cc(-c2nncc3c(C(C)(C)C)c(OCc4ncnn4C)nn23)no1
inactive: Potency (OV90) | Potency (PA-1) | Potency (SKOV3) | Potency (Tov-21-G) | Potency (Tov112D)

C[C@@H]1O[C@@H](O[C@H]2[C@H](Oc3cc(O)c(C(=O)CCc4ccc(O)cc4)c(O)c3)O[C@H](CO)[C@@H](O)[C@@H]2O)[C@H](O)[C@H](O)[C@H]1O
inactive: Potency (OV90) | Potency (PA-1) | Potency (SKOV3) | Potency (Tov-21-G) | Potency (Tov112D)

C=C1CC[C@@]2(OC1)O[C@H]1CC3C4CC=C5C[C@@H](O[C@@H]6O[C@@H](C)[C@H](O)[C@@H](O)[C@H]6O)C[C@@H](O[C@@H]6O[C@H](C)[C@H](O)[C@H](O)[C@H]6O[C@@H]6O[C@@H](C)[C@H](O)[C@@H](O)[C@H]6O)[C@]5(C)C4CC[C@]3(C)[C@H]1[C@@H]2C (stereo not given in full)
inactive: activity change, negative = cytotoxicity (OV90) -12.6% [at 11.6 µM] | activity change, negative = cytotoxicity (PA-1) -0.609% [at 11.6 µM] | activity change, negative = cytotoxicity (SKOV3) -7.76% [at 11.6 µM] | activity change, negative = cytotoxicity (Tov-21-G) -15.7% [at 11.6 µM] | activity change, negative = cytotoxicity (Tov112D) 1.88% [at 11.6 µM]

FC(F)(F)Oc1ccc(-c2ccc3nnc(C(F)(F)F)n3c2)cc1
inactive: Potency (OV90) | Potency (PA-1) | Potency (SKOV3) | Potency (Tov-21-G) | Potency (Tov112D)

C=C1CC2C3(C)C=CC(=O)OC(C)(C)C3CC(OC(C)=O)C2(C)C2C(=O)OC(C)C(=O)C12C (stereo not given)
inactive: Potency (OV90) | Potency (PA-1) | Potency (SKOV3) | Potency (Tov-21-G) | Potency (Tov112D)

CC(C)(O)/C=C/C(=O)[C@](C)(O)[C@H]1[C@H](O)C[C@@]2(C)[C@@H]3CC=C4[C@@H](C=C(O[C@@H]5O[C@H](CO)[C@@H](O)[C@H](O)[C@H]5O)C(=O)C4(C)C)[C@]3(C)C(=O)C[C@]12C
inactive: Potency (OV90) | Potency (PA-1) | Potency (SKOV3) | Potency (Tov-21-G) | Potency (Tov112D)

COc1cc(C(C)=O)ccc1O[C@@H]1O[C@H](CO)[C@@H](O)[C@H](O)[C@H]1O
inactive: Potency (OV90) | Potency (PA-1) | Potency (SKOV3) | Potency (Tov-21-G) | Potency (Tov112D)

O=C(Nc1cc(-c2ccccc2)nn1-c1ccccc1F)c1ccc([N+](=O)[O-])cc1
inactive: Potency (OV90) | Potency (PA-1) | Potency (SKOV3) | Potency (Tov-21-G) | Potency (Tov112D)

CC(C)C1NC(=O)CNC(=O)C2CCCN2C(=O)C(Cc2c[nH]c3ccccc23)NC(=O)CNC(=O)C(Cc2ccc(O)cc2)NC(=O)CNC1=O (stereo not given) (cyclo(GVGYGWP); configuration not given here)
inactive: Potency (OV90) | Potency (PA-1) | Potency (SKOV3) | Potency (Tov-21-G) | Potency (Tov112D)

COc1cc(OC)cc(-c2ccc3c(-c4ccc(F)cc4)[nH]nc3n2)c1
inactive: Potency (OV90) | Potency (PA-1) | Potency (SKOV3) | Potency (Tov-21-G) | Potency (Tov112D)

O=C(NCC(=O)N1CCCC1)Nc1ccc2ccccc2c1
inactive: Potency (OV90) | Potency (PA-1) | Potency (SKOV3) | Potency (Tov-21-G) | Potency (Tov112D)
